PubChem BioAssay

Assays:
[1] = tested on: Human papillomavirus type 1a protein E7 (residues 44-93); assay: HPV1a E7 fragment binders on microarrays, primary screen, biochemical, small-molecule microarray, residues 44-93, 635 nm fluorescence (AID 1108); conditions: small-molecule microarray binding, fluorescence 635 nm; higher = more signal;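 further: E7 fragment applied at 1 µg/mL in TBST for 1 h at 4 C; score combines spot fluorescence with its signal to noise ratio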
[2] = modulators of HCV replicon luciferase signal, primary screen, HCV replication inhibitor project, Huh7 cells, luciferase reporter (AID 1109); conditions: 48 h, higher = more signal;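 further: huh7 hepatoma cells harbouring a luciferase neomycin HCV replicon reporter; luciferase luminescence as measure of HCV replicon replication; test concentration not given here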
[3] = target: Left-right determination factor 2 (Homo sapiens) (UniProt O00292); assay: LEFTY2 binders on small-molecule microarrays, primary screen, biochemical, small-molecule microarray, 635 nm fluorescence scan (AID 1110); conditions: LEFTY2 binding, higher = more signal
[4] = target: Calmodulin-1 (Homo sapiens) (UniProt P0DP23); assay: CALM1 binders on microarrays, EGTA buffer, profiling panel, biochemical, small-molecule microarray, Cy5-labelled CALM1 (AID 1111); conditions: Cy5-CALM1 binding fluorescence, higher = more signal;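 further: labelled calmodulin applied in Tris saline Tween buffer holding calcium plus EGTA and DTT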
[5] = target: Calmodulin-1 (Homo sapiens) (UniProt P0DP23); assay: calcium-bound CALM1 binders on microarrays, profiling panel, artefact control for SMM control-protein annotation, biochemical, small-molecule microarray, Cy5-labelled CALM1, plus calcium (AID 1112); conditions: Cy5-CALM1 binding fluorescence, higher = more signal;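 further: score merges spot fluorescence with signal to noise from triplicate slides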
[6] = small-molecule microarray binders of probe aWnt5a, primary screen, biochemical, biotinylated probe, 635/667 nm fluorescence (AID 1113); conditions: higher = more signal;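 further: score merges 667 nm fluorescence intensity with signal-to-noise per printed feature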
[7] = small-molecule microarray binders of probe aShh, primary screen, biochemical, biotinylated probe, 635/667 nm fluorescence (AID 1114); conditions: higher = more signal;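 further: probe is biotin-labelled aShh protein from a stem cell growth factor screen; measures binding of labelled protein to compounds printed on the slide; score merges feature fluorescence at 667 nm with signal-to-noise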
[8] = small-molecule microarray binders of probe aNog, primary screen, biochemical, biotinylated probe, 635/667 nm fluorescence (AID 1115); conditions: higher = more signal;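 further: probe is biotinylated aNog protein used at 0.15 µg/mL for 1 h at 4 C; z-score combines 667 nm fluorescence of each spot with its signal to noise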
[9] = target: Torsin-1A-interacting protein 1 (Homo sapiens) (UniProt Q5JTV8); assay: LAP1 binders from COS7 cell lysate, primary screen, small-molecule microarray, 635/667 nm fluorescence (AID 1116); conditions: COS7-hLAP1 lysate binding, 635 nm fluorescence, higher = more signal
[10] = target: Alpha-bungarotoxin (Bungarus multicinctus) (UniProt P60615); assay: alpha-bungarotoxin binders on microarray, profiling panel, artefact control for SMM control protein annotation, biochemical, small-molecule microarray, Alexa647 label, 635/667 nm fluorescence (AID 1117); conditions: alpha-BTX-A647 binding fluorescence, higher = more signal
Alpha-bungarotoxin (Bungarus multicinctus), sequence (P60615 whole entry, looked up): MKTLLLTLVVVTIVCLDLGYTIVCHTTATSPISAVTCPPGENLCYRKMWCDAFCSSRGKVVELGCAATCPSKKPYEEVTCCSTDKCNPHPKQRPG

Left-right determination factor 2 (Homo sapiens), sequence (O00292 whole entry, looked up): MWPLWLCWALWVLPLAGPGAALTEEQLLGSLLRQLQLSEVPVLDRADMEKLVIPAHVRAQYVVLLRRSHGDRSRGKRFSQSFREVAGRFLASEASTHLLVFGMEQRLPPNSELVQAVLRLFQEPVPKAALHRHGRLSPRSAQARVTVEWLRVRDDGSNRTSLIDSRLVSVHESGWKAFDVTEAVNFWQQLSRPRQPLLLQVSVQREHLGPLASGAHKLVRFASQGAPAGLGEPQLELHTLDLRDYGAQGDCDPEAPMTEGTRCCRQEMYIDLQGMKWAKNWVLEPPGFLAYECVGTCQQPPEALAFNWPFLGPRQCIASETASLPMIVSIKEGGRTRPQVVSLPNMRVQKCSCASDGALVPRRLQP
Torsin-1A-interacting protein 1 (Homo sapiens), sequence (Q5JTV8 whole entry, looked up): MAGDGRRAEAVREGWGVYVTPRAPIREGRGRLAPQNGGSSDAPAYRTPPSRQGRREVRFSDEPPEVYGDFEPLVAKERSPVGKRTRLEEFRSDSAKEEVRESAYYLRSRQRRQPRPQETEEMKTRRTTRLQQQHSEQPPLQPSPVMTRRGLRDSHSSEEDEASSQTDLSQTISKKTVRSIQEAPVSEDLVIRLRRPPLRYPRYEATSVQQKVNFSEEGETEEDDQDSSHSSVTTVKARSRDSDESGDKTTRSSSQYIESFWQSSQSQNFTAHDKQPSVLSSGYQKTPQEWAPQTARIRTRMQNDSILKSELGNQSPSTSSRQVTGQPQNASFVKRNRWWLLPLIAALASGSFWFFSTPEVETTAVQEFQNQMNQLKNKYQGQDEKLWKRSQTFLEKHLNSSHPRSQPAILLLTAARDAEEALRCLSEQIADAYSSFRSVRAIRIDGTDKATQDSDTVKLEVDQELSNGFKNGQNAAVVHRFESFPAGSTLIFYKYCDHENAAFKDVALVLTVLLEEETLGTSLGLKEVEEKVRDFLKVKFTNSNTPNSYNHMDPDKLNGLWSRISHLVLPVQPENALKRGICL

Structure (SMILES) | composite z-score [1] | z-score [2] | composite z-score [3] | composite z-score [4] | composite z-score [5] | composite z-score [6] | composite z-score [7] | composite z-score [8] | composite z-score [9] | composite z-score [10]
C=CC[C@@H]1C=C[C@H](ON=C(C)CCN2CCCCc3nc(C)c(C)cc32)[C@@H](CO)O1 | 0.322 | -0.197 | 1.25 | -0.937 | -1.72 | -0.0276 | 0.0684 | -0.444 | 0.533 | -0.102
O=C1[C@H]2CCn3c(=O)n(Cc4cc5c(cc4Cl)OCO5)c(=O)n3[C@H]2[C@H](O)[C@@H]2O[C@H]12 | -0.552 | -1.94 | 0.269 | -0.806 | -0.697 | -0.295 | -0.237 | -0.492 | 0.054 | 0.389
CCOC(=O)[C@H](CC(C)C)NC(=O)CCC1CC(OC(=O)NCCc2ccc(F)cc2)CC2(CCCC(COC(=O)NCc3cccc(C(F)(F)F)c3)O2)O1 (stereo not given in full) | 1.38 | -0.0709 | 0.605 | -0.134 | -0.448 | -0.129 | -0.154 | 0.28 | 0.274 | 0.342
CC(C)CON=C1C[C@@H](O)[C@@H](O)[C@@H]2[C@@H]3C(=O)N(C(C)(C)C)C(=O)[C@@H]3CC[C@@H]12 | -0.219 | -0.851 | 1.1 | -1.39 | -2.27 | -0.178 | -0.229 | -0.158 | 0.0031 | -0.718
CC(C)=CCCC(C)=CCON=C1C[C@@H](O)[C@@H](O)[C@@H]2[C@@H]3C(=O)N([C@@H](C)c4ccccc4)C(=O)[C@@H]3CC[C@@H]12 | 0.257 | 0.0308 | 0.898 | -0.544 | -0.406 | -0.012 | -0.289 | -0.247 | 0.222 | 0.551
CCOC(=O)[C@H](CC(C)C)NC(=O)CCC1CC(OC(=O)NCc2ccc3c(c2)OCO3)CC2(CCCC(COC(=O)NCCc3ccccc3OC)O2)O1 (stereo not given in full) | 1.31 | -0.621 | 0.613 | 0.618 | -0.375 | -0.298 | -0.0626 | -0.41 | 0.389 | 0.556
CON(C)C(=O)c1nnc2c(n1)[nH]c1ccccc12 | -0.186 | 2.27 | 0.414 | -0.15 | -0.229 | -0.148 | -0.23 | -0.33 | 2.14 | 0.573
O=C1[C@H]2[C@H]3[C@H](O)[C@H](O)CC(=NO[C@@H]4O[C@H](CO)[C@@H](O)[C@H](O)[C@H]4O)[C@H]3CC[C@H]2C(=O)N1c1ccc(F)cc1F | 0.491 | 0.29 | 0.382 | -0.466 | -1.2 | -0.0088 | 0.178 | -0.273 | -0.267 | 0.184
CC(=O)OC[C@H]1O[C@H](CC=NOCC[C@@H]2C=C[C@H](OC(C)=O)[C@@H](COC(C)=O)O2)C=C[C@@H]1OC(C)=O | 1.02 | 0.111 | 0.888 | -0.981 | -0.171 | -0.001 | -0.0904 | -0.216 | -0.0873 | 0.408
C[C@@H]1CC[C@H]2C(=O)OC(Cc3ccccc3)CN2[C@H]1c1ccc(Br)cc1 (stereo not given in full) | 0.911 | 0.161 | 0.34 | -0.241 | -0.536 | -0.228 | -0.0146 | 0.105 | 0.781 | 0.599
COC(=O)[C@H](CCSC)NC(=O)CC=C[C@@H](C)CO | 0.264 | 0.748 | 1.58 | -1.12 | -2.32 | 0.149 | -0.0192 | -0.394 | 1.21 | -0.614
CC1(C)O[C@H]2O[C@H]([C@H](O)CON=C3[C@H]4CCn5c(=O)n(-c6ccccc6)c(=O)n5[C@H]4[C@H](O)[C@@H]4O[C@H]34)[C@H](O)[C@H]2O1 | -1.32 | -0.0374 | 0.257 | 0.759 | 0.118 | -0.0748 | -0.501 | 0.222 | -0.144 | 0.168
C[C@H]1CC[C@H]2C(=O)OC(COc3ccc(C(C)(C)C)cc3)CN2[C@@H]1c1ccc(Br)cc1 (stereo not given in full) | 1.1 | 1.1 | 0.0037 | 0.464 | 0.14 | -0.277 | -0.0709 | -0.111 | 0.0437 | 0.319
COC(=O)CC=C[C@@H](C)[C@@H](C=NOC(C)CN1CCCCc2nc(C)c(C)cc21)OC (stereo not given in full) | 1.04 | -1.23 | 1.11 | -0.452 | -1.05 | -0.1 | -0.138 | -0.619 | 0.449 | 0.143
CO[C@@H]1C=CCC(=O)N[C@@H](C)C(=O)OC[C@@H](OC)[C@H](C)C=CCC(=O)OC[C@H]1C | -0.669 | 0.388 | 1.48 | -1.14 | -1.96 | -0.152 | -0.0035 | 0.109 | 0.037 | 0.373
